PubChem BioAssay (NCATS)
Records with an inconclusive call do not appear. Values without a mark were called inactive. Activity calls are given as the source filed them. The call rests on the fitted dose curve.

Experiment: Validation screen for inhibitors of Lassa infection (AID 463096)
Conditions: Lassa virus infection, cell-based; series mostly up to 46.1 µM; activity change, negative = inhibition: at the top concentration
On the % scale 0 is the no-effect control and ±100 the full control effect; potency means the concentration at half of the fitted maximal effect.

Compared with `Cc1cn([C@H]2C=C[C@@H](CO)O2)c(=O)[nH]c1=O`, `Cc1[nH]c(=O)c(C#N)cc1-c1ccncc1` is lower in “activity change, negative = inhibition” value: 20.2% for the first, 11.8% for the second.

First: CCCN(CCC)CCc1cccc2c1CC(=O)N2
Second: CCC1(c2ccccc2)C(=O)NCNC1=O
The “activity change, negative = inhibition” value of the first is lower: 23.4% for the first, 36.3% for the second.

Going from `Cn1cnc([N+](=O)[O-])c1Sc1ncnc2nc[nH]c12` to `CC1=NS(=O)(=O)c2cc(Cl)ccc2N1`, the “activity change, negative = inhibition” value rises from -30.1% to 61.5%.

Compared with `NNCCc1ccccc1`, `CC(C(=O)O)c1cccc(C(=O)c2ccccc2)c1` (configuration not stated) is lower in “activity change, negative = inhibition” value: 19.3% for the first, 16.8% for the second.

First: NC12CC3CC(CC(C3)C1)C2
Second: CNC1(C)C2CCC(C2)C1(C)C (configuration not stated)
The “activity change, negative = inhibition” value of the first is higher: 34.3% for the first, 30.4% for the second.

Compared with `O=C1NC(=O)C(c2ccccc2)(c2ccccc2)N1`, `CN(C)CC/C=C1\c2ccccc2COc2ccccc21` is lower in “activity change, negative = inhibition” value: 4.52% for the first, -43.3% for the second.

Compared with `O=C1CCc2cc(OCCCCc3nnnn3C3CCCCC3)ccc2N1`, `Cc1cnc(C(=O)NCCc2ccc(S(=O)(=O)NC(=O)NC3CCCCC3)cc2)cn1` is higher in “activity change, negative = inhibition” value: -39.3% for the first, 24.3% for the second.

First: O=NN(CCCl)C(=O)NCCCl
Second: CCN(CC)CCOC(=O)C1(C2CCCCC2)CCCCC1
The “activity change, negative = inhibition” value of the first is higher: 1.54% for the first, -47.9% for the second.

Going from `CC(C)[N+](C)(CCOC(=O)C1c2ccccc2Oc2ccccc21)C(C)C` to `COC(=O)C1=C(C)NC(C)=C(C(=O)OCCN(C)Cc2ccccc2)C1c1cccc([N+](=O)[O-])c1` (configuration not stated), the “activity change, negative = inhibition” value falls from -3.02% to -5.1%.

Compared with `COc1cc2nc(N3CCN(C(=O)C4CCCO4)CC3)nc(N)c2cc1OC` (configuration not stated), `COc1cc2nc(N3CCN(C(=O)C4COc5ccccc5O4)CC3)nc(N)c2cc1OC` (configuration not stated) is lower in “activity change, negative = inhibition” value: -13.9% for the first, -17.6% for the second.

Going from `O=c1[nH]cc(F)c(=O)[nH]1` to `O=C(CCCN1CCC(O)(c2ccc(Cl)cc2)CC1)c1ccc(F)cc1`, the “activity change, negative = inhibition” value falls from -12.1% to -43%.

Going from `O=C(c1ccccc1)c1ccc2n1CCC2C(=O)O` (configuration not stated) to `CN1CCN(C2=Nc3ccccc3Oc3ccc(Cl)cc32)CC1`, the “activity change, negative = inhibition” value falls from 4.5% to -16.5%.

Compared with `Cc1ccc(S(=O)(=O)NC(=O)NN2CCCCCC2)cc1`, `CN1CCN(C2=Nc3cc(Cl)ccc3Nc3ccccc32)CC1` is lower in “activity change, negative = inhibition” value: 20.6% for the first, -22.7% for the second.

First: CC(C)NCC(O)COc1ccc(CCOCC2CC2)cc1 (configuration not stated)
Second: COCCCC/C(=N\OCCN)c1ccc(C(F)(F)F)cc1
The “activity change, negative = inhibition” value of the first is higher: 23.8% for the first, -35.4% for the second.

Going from `Cc1ccccc1N1C(=O)c2cc(S(N)(=O)=O)c(Cl)cc2NC1C` (configuration not stated) to `N[C@@H]1CONC1=O`, the “activity change, negative = inhibition” value falls from 23.9% to 1.69%.

For `CCN(CC)C(=S)SSC(=S)N(CC)CC`, the Potency was 10 µM (active).
For `COc1ccc([C@@H]2Sc3ccccc3N(CCN(C)C)C(=O)[C@@H]2OC(C)=O)cc1`, the Potency was 1.41 µM (active).
